High-throughput results (PubChem BioAssay)
KKLEB tox = cytotoxicity in KKLEB CF airway cells, primary screen, cytotoxicity control for CF NF-kB inhibitor project, cell-based, uHTS, fluorescence assay plates; actives 0.36% (n = 360,000); KKLEB CF airway cells viability, ATPlite luminescence, overnight; stronger effect = lower value; cells stimulated with P. aeruginosa culture filtrate; activity change (cytotoxicity), % at 5 µM;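 active = corrected activity change at or below -50% at 5 µM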
Peg3 promoter = Peg3 promoter-driven luciferase inhibitors, primary screen, cell-based, HeLa, luciferase luminescence | HeLa PEG-Prom luciferase reporter, overnight | inhibition, % at 20 µM | actives 1.7% (n = 360,000) | AID 588405, 2011;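 active = inhibition of at least 50% at 20 µM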
HIF-2a block = HIF-2a reporter inhibitors, primary screen, luminescence, 786-0 RCC cells; actives 0.72% (n = 360,000); inhibition, % at 18.8 µM; 786-0 RCC cells HIF-2a reporter, luciferase luminescence, overnight;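 active = inhibition of the luminescence signal of 40% or more relative to plate controls, in a single-dose primary screen at 18.75 µM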
CF NFkB block = inhibitors of PAF-induced NF-kB signaling, primary screen, cell-based, GFP fluorescence, uHTS. KKLEB NF-kB-GFP reporter, GFP fluorescence overnight. inhibition, % at 5 µM. actives 0.86% (n = 360,000);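 active = at least 50% inhibition at 5 µM, scaled per plate between neutral and stimulator controls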;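 also: PAF is a Pseudomonas aeruginosa culture filtrate used as stimulus; plate controls were PAF-stimulated DMSO wells for no effect and unstimulated DMSO wells for full effect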
TROY signal inh = inhibitors of TROY-driven NF-kB signaling, primary screen, Q293 LMP1-TROYcd cells, NF-kB luciferase, uHTS | Q293 LMP1-TROYcd NF-kB luciferase reporter, 4 h | actives 0.98% (n = 360,000) | inhibition, % at 10 µM | AID 1347056, 2019;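 active = compounds whose plate-normalised and pattern-corrected inhibition of the luciferase reporter signal at the single screening dose is 50% or more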
TWEAK Fn14 block = inhibitors of TWEAK-Fn14 signaling, primary screen, luciferase reporter cells, uHTS. actives 2% (n = 360,000). AID 1159606, 2016. inhibition, % at 10 µM. TWEAK-stimulated Fn14 reporter cells, luciferase luminescence, 8 h; in the data active = inhibition above about 50%
Active calls of the source: *; . = not tested or not shown. Hits are enriched below; roughly 4% of the tested compounds scored in any of these assays.

SMILES | KKLEB tox | Peg3 promoter | HIF-2a block | CF NFkB block | TROY signal inh | TWEAK Fn14 block
NCCCn1c(C(=O)c2cc(Cl)c(N)c(Cl)c2)c2ccc([N+](=O)[O-])cc2[n+]1[O-] | -4 | 57* | 17 | -1 | -32 | -37
S=c1nc(NCCc2ccccc2Cl)c2ccccc2[nH]1 | -6 | -173 | -225 | 2 | 6 | -17
O=C(NCCC1=CCCCC1)c1cc(-c2ccccn2)nc2ccccc12 | -2 | 2 | 18 | 3 | 5 | -13
COc1ccc(S(=O)(=O)N[C@H]2CC[C@H](CCNC(=O)c3ccccc3F)O[C@@H]2CO)cc1 | . | . | 4 | . | . | .
Cc1cccc(C)c1NC(=O)C1(C)CSCC(=O)N1CCCN1CCOCC1 (stereo not drawn) | . | . | 4 | . | . | .
Cc1nc(-c2coc3cc(OCC(=O)O)ccc3c2=O)cs1 | 7 | 14 | 16 | 7 | -20 | 16
COc1cccc(/C=N/Nc2snc(SC)c2C#N)c1O | -10 | -172 | -273 | 14 | 42 | 75*
OC(c1cccc(Cl)c1)c1ncc(-c2ccc(Oc3ccccc3)cc2)[nH]1 (stereo not drawn) | -10 | 54* | -33 | 17 | 6 | -2
Cc1ccc(C2C3=C(CC(C)(C)CC3=O)N=C3c4ccccc4C(=O)C32)cc1 (stereo not drawn) | -3 | 32 | 30 | 24 | 28 | 58*
COc1ccccc1-c1cc(C(=O)N2CCN(S(=O)(=O)c3ccc(C)cc3)CC2)[nH]n1 | 4 | 30 | -7 | -28 | 9 | 6
CC(NS(=O)(=O)c1ccc(OCC(=O)NCc2cccnc2)cc1)c1ccccc1 (stereo not drawn) | 7 | 1 | 7 | -12 | 14 | 3
O=C1Nc2cc(C(=O)NCCCN3CCCC3)ccc2S/C1=C/c1cccc(Cl)c1 | 0 | 99* | -8 | 22 | 2 | -11
CCSc1ncc(Cl)c(C(=O)Nc2sc3c(c2C(=O)NCc2cccnc2)CCCC3)n1 | -54* | 7 | -5 | 44 | 6 | -62
CNC(=S)N1N=C2c3ccccc3CCC2C1c1ccccc1Cl (stereo not drawn) | -8 | 30 | 7 | 0 | 3 | 4
CCCN1CCC(NCc2cn(C)nc2-c2ccc(Oc3ccccc3)cc2)CC1 | 0 | 17 | 6 | 1 | 16 | -19
CC1=NN(c2ccccc2)C(=O)/C1=C/C=C/c1ccc(N(C)C)cc1 | 2 | 5 | -89 | -15 | -5 | 10
CC(NC(=O)Nc1ccc(Br)cc1)C(C)(C)C (stereo not drawn) | 8 | -111 | -81 | 6 | -40 | -7
Cc1ccc(NC(=O)c2ccc(C)cc2)cc1 | -9 | -175 | -122 | -15 | 4 | 59*
Cc1cc(NC(=O)c2cccc(S(=O)(=O)N3CCCCCC3)c2)n(-c2ccccn2)n1 | -8 | 25 | 18 | 19 | 9 | 52*
COc1ccc(CC(N)c2csc(NC(=O)c3cc(C(C)(C)C)oc3C)n2)cc1 (stereo not drawn) | -18 | 99* | -62 | 12 | -26 | -32
c1cncc(-c2nnc(-c3cccnc3)nn2)c1 | -2 | -59 | -40 | 26 | -31 | -2
COc1ccc2oc(C(=O)Nc3nnc(C)s3)c(C)c2c1 | -26 | -70 | -197 | -59 | 12 | 68*
Cc1ccc(CNC(=S)NC2CCC(C(C)(C)C)CC2)cc1 (stereo not drawn) | -11 | 13 | -2 | 35 | 51* | -15
O=C(NNC(=O)C1COc2ccccc2O1)c1ccccc1O (stereo not drawn) | 4 | -4 | -5 | -4 | -23 | -6
O=C(COc1ccccc1[N+](=O)[O-])Nc1ccc(N2CCN(C(=O)c3cccs3)CC2)cc1 | -18 | 104* | -15 | -19 | 76* | 72*
O=C(Cc1ccc(NC(=O)C2CCCN(C(=O)C3CCC3)C2)cc1)Nc1cccc(C(=O)N2CCCC2)c1 (stereo not drawn) | 6 | -17 | -17 | -19 | -12 | 8
O=C(COc1ccccc1)Nc1ccc(-c2nnc(-c3ccco3)o2)cc1 | 4 | -44 | -65 | -26 | -40 | -14
